Reference: PubChem BioAssay
Active and inactive are the calls of the source.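 Rule for the calls, unless noted: active = visual image review flags a hit and inhibition of aggregation exceeds 20%; inconclusive = visual hit but inhibition at or below 20%; inactive = no hit on visual image review.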

assay: inhibitors of TNFa-induced NFkB p65 translocation, primary screen, imaging, HUVEC, MLSMR starter and 10KST1 sets (AID 438;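 active = inhibition above 20% together with a positive visual image hit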;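 note: compound added about 3h40 before a 20 min TNFalpha stimulation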;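 for inhibition: signal is the nuclear over cytoplasmic p65 intensity ratio per well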); settings: HUVEC TNFa-induced p65 nuclear translocation; cell count: measured here: nuclei count (cytotoxicity indicator), at 2.08 µM; inhibition: at 2 µM, stronger effect = higher value, 0% TNFa-plus-vehicle, 100% no-TNFa wells

Row | SMILES | inhibition | cell count
1 | CCCNC(=O)c1ccccc1NC(=O)CN(c1ccccc1OCC)S(C)(=O)=O | -8.2% (inactive) | 654
2 | CCS(=O)(=O)N1CCC(C(=O)NC2CCCCCCC2)CC1 | -9.4% (inactive) | 649
3 | COc1ccc(C(=O)N2CCCc3ccccc32)cc1 | 2.5% (inactive) | 433
4 | CCOC(=O)c1cnn(-c2sc(C(=O)OCC)c(C)c2C(=O)OCC)c1N | -1.9% (inactive) | 451
5 | CCn1c(C(=O)N2CCCC(C(=O)NCCCc3ccccc3)C2)cc2sccc21 (configuration not stated) | -12% (inactive) | 618
6 | CCC1CCCCN1CCCNC(=O)CC1Oc2ccc(C)cc2NC1=O (configuration not stated) | -1.8% (inactive) | 810
7 | CC(C)OC(=O)CSc1nnc(-c2ccccn2)n1-c1ccccc1 | 1.6% (inactive) | 306
8 | O=C(O)C1CC=CCC1C(=O)Nc1cc(Cl)ccc1Cl (configuration not stated) | 4.2% (inactive) | 389
9 | COC(=O)Nc1ccc(NC(C)=O)cc1 | -4.4% (inactive) | 398
10 | O=C(COC(=O)c1cncc(Br)c1)NCCC1=CCCCC1 | -7.6% (inactive) | 555
11 | COc1cccc(-c2noc(C3CCCN(C(=O)Cc4ccccc4)C3)n2)c1 (configuration not stated) | -2.8% (inactive) | 276
12 | Cc1cc(NS(=O)(=O)c2ccc(NC(=O)Nc3ccc4c(c3)OCO4)cc2)no1 | -10.7% (inactive) | 599
13 | CCOC(=O)N1CCC(N2C(=O)c3ccc(C(=O)NCc4ccco4)cc3C2=O)CC1 | -6.1% (inactive) | 646
14 | COc1ccc(C2CC(=O)C3=C(C2)Nc2ccccc2N(C(=O)C2CC2)C3c2cccnc2)cc1OC (configuration not stated) | -10.9% (inactive) | 683
15 | OC(CNCC1COc2ccccc2O1)COCc1cccs1 (configuration not stated) | 0.8% (inactive) | 615
16 | COC(=O)n1c(=S)oc2cc(Cl)ccc21 | 8.2% (inactive) | 673
17 | CCOC(=O)C1CCN(C(=O)CCCCn2c(=O)[nH]c3ccccc3c2=O)CC1 | -8.6% (inactive) | 517
18 | CN(c1ccc(OCc2nnc(-c3ccccc3)o2)cc1)S(=O)(=O)c1ccccc1 | 10.1% (inactive) | 587
19 | Cc1ccccc1NC(=O)C1CCCN(S(=O)(=O)c2cnc[nH]2)C1 (configuration not stated) | -11% (inactive) | 726
20 | COc1ccc(C(=O)NCC(=O)NC2=NCCS2)cc1 | -11.6% (inactive) | 772
21 | O=C1N2c3ccccc3CCc3cccc(c32)C1(O)C(F)(F)F (configuration not stated) | 4.7% (inactive) | 747
22 | Cn1c(=O)c2c(nc(CN3CCN(Cc4ccccc4)CC3)n2Cc2cccc(Cl)c2)n(C)c1=O | -13.1% (inactive) | 488
23 | CN(C)c1ccc(CNCCC2(O)CCOC(C)(C)C2)cc1 (configuration not stated) | -1.4% (inactive) | 495
24 | CC(C(N)=O)N1C(=O)C2C3C=CC(C3)C2C1=O (configuration not stated) | 1.8% (inactive) | 217
25 | Nc1nc(-c2ccc(Br)s2)c(Br)s1 | -10.7% (inactive) | 579
26 | O=C(c1c(F)cccc1F)N(Cc1ccccn1)C1CCCC1 | -11.2% (inactive) | 521

assay: reduction of polyQ htt aggregates in cells – imaging, exon1htt(103Q)mCFP cells, high-content imaging, primary screen (AID 483); settings: exon1htt(103Q)mCFP cell line, aggregate imaging, at 2 µM; inhibition of aggregation: stronger effect = higher value; nuclei count: measured here: cell count, toxicity;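 note: compound exposure lasted 3 days before fixation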;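 for nuclei count: percent of the per-plate median nuclei count of sample wells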

Row | SMILES | inhibition of aggregation | nuclei count
27 | CCOC(=O)N1CCN(C(=O)c2cccn3c(=O)c4sccc4nc23)CC1 | -5.5% (inactive) | 102%
28 | O=C(c1cc2ccccc2oc1=O)N1CCN(c2ccc(N3CCOCC3)nn2)CC1 | 0.1% (inactive) | 104%
29 | CCc1cccc(NC(=O)CCc2nc(-c3cccs3)no2)c1 | -7.6% (inactive) | 106%
30 | O=C(C1CC1)N1CCc2cc(Br)cc(S(=O)(=O)N3CCOCC3)c21 | -4.4% (inactive) | 106%
31 | CCOCCCNC(=O)C1CCCN(S(=O)(=O)CC)C1 (configuration not stated) | -6.6% (inactive) | 112%
32 | C/C(N)=C(/C#N)C(=O)COC(=O)CCSc1ccccc1 | 7.6% (inactive) | 117%
33 | CCCOc1ccc(N2CC(C(=O)Nc3ccc4c(c3)OCO4)CC2=O)cc1 (configuration not stated) | 14.9% (inactive) | 81%
34 | CCC(C)Nc1nc2c(c(=O)n(C)c(=O)n2C)n1Cc1ccc(F)cc1 (configuration not stated) | 9.6% (inactive) | 100%
35 | COc1ccc2cc(C(c3nnnn3C3CCCCC3)N3CCCCCC3)c3nnnn3c2c1 (configuration not stated) | -7.5% (inactive) | 108%
36 | O=C(Nc1cccnc1)Nc1ccccn1 | 6.4% (inactive) | 106%
37 | O=C(NC1CCCCC1)c1cc2nc(-c3ccco3)cc(C(F)(F)F)n2n1 | 12.4% (inactive) | 92.7%
38 | O=C(CCN1C(=O)COc2ccccc21)NCCN1CCN(c2cccc(Cl)c2)CC1 | 0.2% (inactive) | 88.9%
39 | CCCc1cc(=O)[nH]c(SCc2ccccc2)n1 | -3.9% (inactive) | 99.8%
40 | CC(CCc1ccco1)NC(=O)Cn1ncc2c1-c1ccccc1OC2 (configuration not stated) | -17.9% (inactive) | 126%
41 | CCCNC(=O)c1ccccc1NC(=O)CN(c1ccccc1OCC)S(C)(=O)=O | -11% (inactive) | 105%
42 | CCS(=O)(=O)N1CCC(C(=O)NC2CCCCCCC2)CC1 | -9.5% (inactive) | 104%
43 | COc1ccc(C(=O)N2CCCc3ccccc32)cc1 | -1.4% (inactive) | 107%
44 | CCOC(=O)c1cnn(-c2sc(C(=O)OCC)c(C)c2C(=O)OCC)c1N | -35.1% (inactive) | 99.7%
45 | CCn1c(C(=O)N2CCCC(C(=O)NCCCc3ccccc3)C2)cc2sccc21 (configuration not stated) | 40.9% (active) | 123%
46 | CCC1CCCCN1CCCNC(=O)CC1Oc2ccc(C)cc2NC1=O (configuration not stated) | 13.7% (inactive) | 105%

Row | SMILES | inhibition of aggregation | nuclei count
47 | CC(C)OC(=O)CSc1nnc(-c2ccccn2)n1-c1ccccc1 | -8.2% (inactive) | 102%
48 | O=C(O)C1CC=CCC1C(=O)Nc1cc(Cl)ccc1Cl (configuration not stated) | -1.2% (inactive) | 98.5%
49 | COC(=O)Nc1ccc(NC(C)=O)cc1 | 20.9% (inactive) | 82.1%
50 | O=C(COC(=O)c1cncc(Br)c1)NCCC1=CCCCC1 | 6% (inactive) | 107%
51 | COc1cccc(-c2noc(C3CCCN(C(=O)Cc4ccccc4)C3)n2)c1 (configuration not stated) | 5.5% (inactive) | 109%
52 | Cc1cc(NS(=O)(=O)c2ccc(NC(=O)Nc3ccc4c(c3)OCO4)cc2)no1 | -12.8% (inactive) | 108%
53 | CCOC(=O)N1CCC(N2C(=O)c3ccc(C(=O)NCc4ccco4)cc3C2=O)CC1 | 0.7% (inactive) | 96.3%
54 | COc1ccc(C2CC(=O)C3=C(C2)Nc2ccccc2N(C(=O)C2CC2)C3c2cccnc2)cc1OC (configuration not stated) | -43.4% (inactive) | 87.2%
55 | OC(CNCC1COc2ccccc2O1)COCc1cccs1 (configuration not stated) | -9.6% (inactive) | 105%
56 | COC(=O)n1c(=S)oc2cc(Cl)ccc21 | -25.1% (inactive) | 106%
57 | CCOC(=O)C1CCN(C(=O)CCCCn2c(=O)[nH]c3ccccc3c2=O)CC1 | -27.5% (inactive) | 100%
58 | CN(c1ccc(OCc2nnc(-c3ccccc3)o2)cc1)S(=O)(=O)c1ccccc1 | 13.2% (inactive) | 95%
59 | Cc1ccccc1NC(=O)C1CCCN(S(=O)(=O)c2cnc[nH]2)C1 (configuration not stated) | 21.2% (inactive) | 109%
60 | COc1ccc(C(=O)NCC(=O)NC2=NCCS2)cc1 | -22.1% (inactive) | 69.1%
61 | O=C1N2c3ccccc3CCc3cccc(c32)C1(O)C(F)(F)F (configuration not stated) | 0.2% (inactive) | 82.6%
62 | Cn1c(=O)c2c(nc(CN3CCN(Cc4ccccc4)CC3)n2Cc2cccc(Cl)c2)n(C)c1=O | 6.5% (inactive) | 100%
63 | CN(C)c1ccc(CNCCC2(O)CCOC(C)(C)C2)cc1 (configuration not stated) | 3.5% (inactive) | 89.5%
64 | CC(C(N)=O)N1C(=O)C2C3C=CC(C3)C2C1=O (configuration not stated) | -14% (inactive) | 105%
65 | Nc1nc(-c2ccc(Br)s2)c(Br)s1 | 5.7% (inactive) | 102%
66 | O=C(c1c(F)cccc1F)N(Cc1ccccn1)C1CCCC1 | 24.2% (inactive) | 110%
